Screening data as filed in PubChem BioAssay.
KCNQ2 enhance = potentiators of rat KCNQ2 potassium channel. Potassium voltage-gated channel subfamily KQT member 2 (Rattus norvegicus), O88943. CHO-K1 KCNQ2, FluxOR thallium flux fluorescence; hits give high values. B-score at 10 µM. hit rate 0.54% among 310,000;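 active means fluorescence ratio B-score at least 3 SD of library B-scores, with initial fluorescence B-score within 3 of them, cut at about 5.3 in these data; same plate scores as AID 2156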;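 further: B-score of peak minus minimum over baseline fluorescence ratio after K+ and Tl+ stimulus; positive B-score means potentiation of KCNQ2 with more thallium influx and brighter signal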
KCNQ2 block = rat KCNQ2 potassium channel inhibitors, primary screen, cell-based, CHO-K1, FluxOR thallium flux, B-score. Potassium voltage-gated channel subfamily KQT member 2 (Rattus norvegicus), O88943. 20 min; hits give low values. B-score at 10 µM. hit rate 1.1% among 310,000. AID 2156, 2009;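 active means fluorescence ratio B-score at most minus 3 library SDs, with starting brightness B-score within 2 library SDs, cut at about -5.5 in these data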
Kir21 confirm = mouse Kir2.1 channel blockers, retest, confirmation, cell-based, FluxOR thallium flux, duplicate; shares compounds with KCNQ2 enhance; Kir2.1-expressing cells, FluxOR thallium flux fluorescence; hits give low values; Tl flux remaining, % of negative control (hits give low values), % at 10 µM; hit rate 41% among 2,300; AID 2032, 2009;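 active means Primary-screen hit whose thallium flux fell at least 3 control SD below untreated wells in both duplicates, with normal baseline fluorescence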;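 further: 0% = blank wells without stimulus and 100% = stimulated no-compound controls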
HEK293 ctr = alters thallium flux in parental HEK293 cells, Kir2.1 counter-screen. FluxOR signal as % of negative control (100 = no effect), % at 10 µM. hit rate 19% among 2,300. shares compounds with KCNQ2 enhance. FluxOR thallium flux fluorescence; 0% = unstimulated blank wells;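 active means dye signal at least 3 control SD above or below untreated wells in both duplicates, raw fluorescence within 3, either direction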;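 further: percent is based on the flux ratio of peak minus minimum fluorescence over baseline F0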
CHO-K1 Tl ctr = nonspecific thallium flux increase in parental CHO-K1, confirmation, counter-screen for KCNQ2 potentiator project, cell-based, FluxOR thallium flux, duplicate. shares compounds with KCNQ2 enhance. parental CHO-K1 cells, FluxOR thallium flux fluorescence; zero = vehicle mean+3SD, 100% = vehicle-minus-blank window. activity increase over 3SD of controls, % at 10 µM. hit rate 43% among 1,200;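 active means signal rise of at least 3 SD above the untreated control mean, in both duplicate wells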;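 further: counter screen of KCNQ2 potentiator hits so any rise reflects channel-independent effects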
KCNQ1 sel pot = human KCNQ1 channel potentiation off-target, confirmation, selectivity assay for KCNQ2 potentiator project, cell-based, CHO, FluxOR thallium flux | hit rate 28% among 1,200 | CHO KCNQ1 stable, FluxOR thallium flux fluorescence; beyond 3SD, as % of vehicle-control signal | AID 2283, 2010 | activation over 3SD threshold, % at 10 µM | shares compounds with KCNQ2 enhance;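 active means fluorescence ratio rise of at least 3 SD of vehicle wells above their mean, in both replicate wells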;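 further: 0% = vehicle mean plus 3 SD and 100% = vehicle minus unstimulated blank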
KCNQ2 pot confirm = rat KCNQ2 channel potentiators, confirmation, cell-based, CHO, FluxOR thallium flux, duplicate; potentiation, less the hit threshold, % at 10 µM; hit rate 68% among 1,200; AID 2287, 2010; CHO-KCNQ2 cells, FluxOR thallium flux fluorescence; shares compounds with KCNQ2 enhance;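 active means fluorescence ratio rising 3 SD or more over the vehicle control mean in both replicates, plus primary screen hit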;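 further: peak minus minimum thallium fluorescence divided by baseline after K/Tl stimulus; 0% = vehicle mean plus 3 SD and 100% = vehicle minus unstimulated blank difference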
Kir21 spec = mouse Kir2.1 channel activation off-target, confirmation, selectivity assay for KCNQ2 potentiator project, cell-based, HEK293, FluxOR thallium flux | shares compounds with KCNQ2 enhance | HEK293 Kir2.1, FluxOR thallium flux fluorescence | AID 2345, 2010 | activity over 3SD threshold, % at 10 µM | hit rate 2% among 1,200;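 active means fluorescence ratio rise of at least 3 SD above the vehicle-control mean, seen in both replicates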;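 further: 0% = vehicle mean plus 3 SD and 100% = vehicle minus no-stimulus blank window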
KCNQ2 W236L pot = potentiators of retigabine-insensitive KCNQ2 W236L, mechanism study for KCNQ2 potentiator project, cell-based, rat KCNQ2 W236L, CHO, automated patch clamp | hit rate 10% among 940 | shares compounds with KCNQ2 enhance | automated patch clamp current | current increase over 3SD of negative controls (%), hits give high values, % at 25 µM;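 active means current increase at least 3 SD of the untreated controls above them in both duplicate recordings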
* = called active by the depositor; i = inactive; / = no result given. Compounds with a hit are over-represented: about 1.6% of the library has one in this group of screens.

SMILES	KCNQ2 enhance	KCNQ2 block	Kir21 confirm	HEK293 ctr	others
Cc1nn(Cc2ccccc2)c(Cl)c1C(=O)OCc1nnc(-c2ccccc2)o1	0.79	i	/	/
CCCC(C1=C(O)CC(C)(C)CC1=O)C1C(=O)CC(C)(C)CC1=O (configuration not stated)	/	i	/	/
CCOc1cc(NC(=S)NCCOC)c(OCC)cc1NC(=O)c1cccs1	0.38	i	/	/
COc1ccccc1C(=O)Nc1ccccc1N1CCOCC1	/	i	/	/
O=C1CC(c2ccccc2)CC(O)=C1C=NCCCO (configuration not stated)	2.14	i	/	/
Cc1cc(C)c(S(=O)(=O)Nc2ccc(O)cc2)cc1C	10.2*	i	/	/	CHO-K1 Tl ctr=-10.6;KCNQ1 sel pot=1.5*;KCNQ2 pot confirm=40.3*;Kir21 spec=-81.1;KCNQ2 W236L pot=i
CCN(CC(=O)Nc1ccc(S(=O)(=O)N2CCCCC2)cc1)Cc1ccccc1	/	i	/	/
O=C(NC1CC1)c1scc2c1OCCO2	0.19	i	/	/
Cc1ccc(-n2cc(-c3ccccc3)c3c(N4CCOCC4)ncnc32)cc1	/	i	/	/
Cc1ccc(-c2cc(C(=O)O)c3cc(Br)ccc3n2)o1	1.68	i	/	/
CCc1cc2c(=O)n(CCC(C)C)c(=S)[nH]c2s1	17.1*	i	i	371.0%*	CHO-K1 Tl ctr=14.1*;KCNQ1 sel pot=-4.7;KCNQ2 pot confirm=57.3*;Kir21 spec=-4.7;KCNQ2 W236L pot=i
Cc1ccc(N=Nc2ccc(O)c3ncccc23)cc1	8.3*	i	i	i	CHO-K1 Tl ctr=-11.7;KCNQ1 sel pot=27.0*;KCNQ2 pot confirm=13.0*;Kir21 spec=-35.0;KCNQ2 W236L pot=i
O=C(O)COc1ccccc1/C=N/NC(=O)CSc1nc2ccccc2n1Cc1ccccc1Cl	2.33	i	i	73.0%*
O=C(CCN1CCOCC1)N1c2ccccc2Sc2ccc(Cl)cc21	/	i	/	/
Cc1sc2nc(CSc3ccccc3)nc(N3CCC(C(N)=O)CC3)c2c1C	1.45	i	/	/
C/C(=N\NC(=O)c1cccc(C)c1)c1cccc(NC(=O)c2ccco2)c1	/	i	/	/
COc1ccc(S(=O)(=O)N(CC(=O)NCc2ccncc2)Cc2ccccc2)cc1	/	i	/	/
Cc1cc(-c2cccc([N+](=O)[O-])c2)nc2ccccc12	/	i	/	/
CCCCCOc1ccc(Br)cc1/C(C)=N/NC1=NCCN1	/	i	16.0%*	i
COc1ccc(-c2cc3c(=O)n(CC(=O)N4CCCCC4)ncn3n2)cc1	/	i	/	/
Cc1cccc(CSc2nnc([C@@H]3CCCN3C(=O)OC(C)(C)C)o2)c1	/	i	56.5%*	i
Cc1cccc(Oc2ccccc2NC(=O)CN2C(=O)NC3(CCCC3)C2=O)c1	4.37	i	/	/
Cc1cccc(/C=C2/S/C(=N/N=C3\CC4CCC3(C)C4(C)C)NC2=O)c1 (configuration not stated)	20.6*	i	i	i	CHO-K1 Tl ctr=-17.3;KCNQ1 sel pot=-25.8;KCNQ2 pot confirm=-6.0;Kir21 spec=-19.2;KCNQ2 W236L pot=i
